Most compounds without a hit are left out; they make up all but 3.3% or so of the library.
NPSR antag – antagonists of human neuropeptide S receptor cAMP signaling | CHO-NPSR cells, cAMP TR-FRET, antagonist mode | Potency, µM (top dose mostly 38.3 µM), usual class: inhibitors | Q6W5P4 | hit rate 1% among 220,000; further: nearly all actives have a fitted effect of over 50% in size
PNC assembly inh – blocks assembly of the perinucleolar compartment; hit rate 3.1% among 140,000; activity change (PNC), negative = inhibition, % at 10 µM; AID 2417; PC3M PTB-GFP, PNC prevalence imaging, 16 h; hits give low values;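 active means readout at or below -70, meaning at least 70% loss of cells showing the perinucleolar compartment, a nuclear body marking cancer cells; inconclusive means readout between -30 and a set limit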
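PC3M cells stably expressing PTB-GFP, 750–1000 cells/well, treated 16 h at 37 °C with compound (23 nl of library stock), in duplicate. After paraformaldehyde fixation and Hoechst stain, imaged at 20x; PNC prevalence scored by image analysis.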
HttQ103 aggreg – mutant huntingtin aggregation inhibition | PC12 HttQ103-GFP aggregates, Acumen cytometry, 40 h | hit rate 1.1% among 220,000 | AID 1688 | Potency, µM (doses to about 46.1 µM), most hits filed as inhibitors; further: nearly all actives have a fitted effect of over 60% in size
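Inducible Q103 Huntingtin exon 1–GFP PC12 line, 1500 cells/well in phenol red free DMEM with 5% equine and 5% calf serum. Tebufenozide 100 nM induced expression; compounds titrated; aggregates quantified by cytometry.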
ALOX12 inhib – inhibitors of human 12-lipoxygenase (ALOX12) | P18054 | purified 12-hLO, xylenol orange hydroperoxide absorbance | Potency, µM (titrated, usually from 57.1 µM), most hits filed as inhibitors | hit rate 0.12% among 150,000; further: nearly all actives have a fitted effect of over 55% in size
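Hydroperoxide formation by human 12-lipoxygenase from 40 uM arachidonic acid was followed colorimetrically via ferric-xylenol orange complex, using the 573/405 nm absorbance ratio. Enzyme concentration was 150 nM, with 30 min reaction at room temperature.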
IMPase cell inh – membrane-permeable compound that blocks inositol monophosphatase. P97697. CHO-M1 cells, IP1 accumulation, HTRF TR-FRET ratio. inhibition (IP1 accumulation), % at 46.1 µM. 120,000 tested, under 10 active; active means well fitted curve in the direction sought with a large enough effect in the signal ratio, not every such curve was filed as active; inconclusive means small, poorly fitted or top-dose-only effect, or a change in a side signal; inactive means no such curve, though single readings can be large or run the other way; the % refers to the signal ratio;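 further: cells stimulated with carbachol in lithium chloride buffer; higher means more IMPase inhibition seen as more IP1 and lower FRET ratio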
Target sequence (P97697 whole entry, looked up): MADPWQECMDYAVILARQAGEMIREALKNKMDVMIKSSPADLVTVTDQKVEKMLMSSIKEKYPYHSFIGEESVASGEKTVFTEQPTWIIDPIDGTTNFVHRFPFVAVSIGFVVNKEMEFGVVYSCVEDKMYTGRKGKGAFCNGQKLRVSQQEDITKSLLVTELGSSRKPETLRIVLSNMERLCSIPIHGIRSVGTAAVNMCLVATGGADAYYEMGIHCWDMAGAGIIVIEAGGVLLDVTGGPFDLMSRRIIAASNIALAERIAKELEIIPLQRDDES
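The IP-One HTRF competitive assay in carbachol-stimulated CHO-M1 cells quantifies cellular IP1. Compounds spanned up to 46 uM final, and activity is expressed as AC50 from concentration-response fits of the ratio and donor data.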
HTT cytoprotect – Huntington cell model cytoprotection by ATP luminescence; AID 1471; PC12 HTT-Q103 induced, cytoprotection, ATP luminescence, 40 h; Potency, µM (titrated, usually from 56.4 µM), most hits filed as activators; hit rate 0.14% among 230,000; further: nearly all actives have a fitted effect of over 45% in size
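Stable PC12 Q103-GFP cells in serum-supplemented, phenol red-free DMEM; induction by tebufenozide at 100 nM final; compound dose series; cell viability quantified luminescently from ATP.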
Large screens that a line does not name were inactive. Unless noted, the call rests on the fitted dose curve; in most records, active means well fitted curve in the direction sought with a large enough effect; inconclusive means small, poorly fitted or top-dose-only effect, or another doubt; inactive means no such curve, though single readings can be large; an effect the other way counts as inactive or inconclusive.

Cc1ccccc1NS(=O)(=O)c1ccc(NC(=O)CSCc2ccc(Br)cc2)cc1	PNC assembly inh -99.4
COc1ccc(O)c(/C=N/NC(=O)c2ccc(CSc3nc(C)cc(C)n3)cc2)c1	HttQ103 aggreg 5.6µM (no result: IMPase cell inh)
Cc1onc(-c2ccccc2)c1C(=O)NC(=S)NNC(=O)c1ccccc1O	PNC assembly inh -95, HttQ103 aggreg inconclusive (no result: IMPase cell inh, HTT cytoprotect)
C(=C\c1ccccc1)/CN1CCN(c2ncnc3c2oc2ccccc23)CC1	NPSR antag inconclusive, HttQ103 aggreg 6.31µM
S=C(NCc1ccccc1Cl)NC1CCCC1	PNC assembly inh -88 (no result: IMPase cell inh, HTT cytoprotect)
CC1(C)OC[C@@H]2O[C@H](n3cnc4c(N)nc(Cl)nc43)[C@@H](OS(C)(=O)=O)[C@@H]2O1	none (no result: NPSR antag, PNC assembly inh, HttQ103 aggreg, IMPase cell inh)
O=C1NCC(c2ccccc2)C1C(=O)N/N=C\c1ccc(-c2ccc(Cl)c(Cl)c2)o1 (stereo not drawn)	none
Cc1ccc(C)c(NC(=O)CSc2nnc([C@@H]3CCCN3C(=O)OC(C)(C)C)o2)c1	PNC assembly inh -118.9
O=C(COc1ccc(/C=N/NC(=O)c2cc3ccccc3o2)cc1Br)Nc1ccccc1	NPSR antag 10µM
Oc1c(C(c2ccccc2Cl)N2CCCC2)ccc2cccnc12 (stereo not drawn)	NPSR antag 10µM, HttQ103 aggreg inconclusive (no result: PNC assembly inh, ALOX12 inhib, IMPase cell inh)
CO/N=C/C=C1/N(C)c2ccccc2C1(C)C	none (no result: PNC assembly inh, ALOX12 inhib, IMPase cell inh)
Cc1onc(-c2ccccc2Cl)c1C(=O)Nc1nnc(-c2ccc(Br)cc2)s1	HttQ103 aggreg inconclusive, IMPase cell inh inconclusive
O=C(NC1CCCCC1)C(c1ccc(F)cc1)N(Cc1ccco1)C(=O)Cn1nnc2ccccc21 (stereo not drawn)	none
C=CCc1cccc(CNc2nc3ccccc3n2CCC)c1O	NPSR antag 10µM, HttQ103 aggreg inconclusive
COC(=O)[C@@]1(Cc2ccccc2)[C@H]2c3cc(C(=O)N(C)C)n(CCF)c3C[C@H]2CN1C(=O)c1ccccc1	none (no result: NPSR antag, PNC assembly inh, HttQ103 aggreg, IMPase cell inh)
Cc1cccc(-n2ncc3c(Nc4ccc(F)cc4)ncnc32)c1	NPSR antag inconclusive, HttQ103 aggreg inconclusive
O=C(O)c1cccc(Cn2cc(Cl)cn2)c1	none
COc1ccc([C@H]2[C@H](C(=O)OC(C)(C)C)N3N=Cc4ccccc4C3C23C(=O)c2ccccc2C3=O)c(OC)c1 (stereo partly drawn)	none (no result: IMPase cell inh, HTT cytoprotect)
O=C(Cn1cnc([N+](=O)[O-])n1)N/N=C/c1cc(Cl)ccc1O	HttQ103 aggreg 11.2µM (no result: PNC assembly inh, ALOX12 inhib, IMPase cell inh)
COC(=O)CC1c2ccccc2C(Cc2ccc(OC)cc2)C(C)N1C(=O)OC (stereo not drawn)	none (no result: NPSR antag, PNC assembly inh, HttQ103 aggreg, IMPase cell inh)
CC(=O)Nc1ccc(NC(=O)COC(=O)c2c(C)nn(-c3ccccc3)c2C)cc1	PNC assembly inh -83 (no result: IMPase cell inh, HTT cytoprotect)
CC(=O)NC(CCS(C)(=O)=O)C(=O)Nc1ccc2c(c1)OCO2 (stereo not drawn)	HttQ103 aggreg 1.12µM (no result: HTT cytoprotect)
Cc1ccnc(N/N=C/c2ccccc2)n1	PNC assembly inh inconclusive
NS(=O)(=O)c1ccc(NC(=S)N2CCN(Cc3ccc(Cl)c(Cl)c3)CC2)cc1	HttQ103 aggreg 22µM (no result: PNC assembly inh, ALOX12 inhib, IMPase cell inh)
O=C(NNC(=O)c1cccnc1SCc1cccc([N+](=O)[O-])c1)c1cccnc1	PNC assembly inh inconclusive
Cc1nnc2n1NC(c1ccc(Cl)cc1)C(C(=O)N(C)C1CCCCC1)S2 (stereo not drawn)	none
O=C(CN1C(=O)C2CC=CCC2C1=O)Nc1nc2ccccc2s1 (stereo not drawn)	none (no result: PNC assembly inh, ALOX12 inhib, IMPase cell inh)
Cc1cc(C)nc(SCc2ccc(C(=O)N/N=C/c3cccc(O)c3O)cc2)n1	none (no result: IMPase cell inh)
CC(=O)c1cccc(N(CC(=O)NCC2CCCO2)C(=O)CCC(=O)Nc2cc(C)on2)c1 (stereo not drawn)	PNC assembly inh -100
c1ccc(-c2nc(-c3cccc4ccccc34)c(Nc3ccc4ccccc4c3)o2)cc1	none (no result: NPSR antag, PNC assembly inh, HttQ103 aggreg, IMPase cell inh)
CC(NC(=O)Nc1ccccc1)C(c1cccs1)N1CCOCC1 (stereo not drawn)	PNC assembly inh -122
CC1CCCc2sc3nc(SCC(=O)c4ccc(Br)cc4)nc(N)c3c21 (stereo not drawn)	none (no result: NPSR antag, PNC assembly inh, HttQ103 aggreg, ALOX12 inhib, HTT cytoprotect)
CN(C)[C@H]1C(=O)C(C(=O)NCN2CCCC2)=C(O)[C@]2(O)C(=O)C3=C(O)c4c(O)cccc4[C@](C)(O)[C@H]3C[C@H]12	none (no result: NPSR antag, PNC assembly inh, IMPase cell inh)
O=C(CN1C(=O)c2cccc3cccc(c23)C1=O)N1CCN(c2ccccn2)CC1	PNC assembly inh -104.0 (no result: IMPase cell inh)
